Measured values published in PubChem BioAssay AID743484 (Broad Institute, 2014).
Entries with a potency or affinity are not part of this list. Active and inactive are the calls of the source.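 The calls were made as follows: active = cell-killing compounds whose fitted half-effect concentration is at most twice their highest valid dose; inconclusive = flat curve with 30 to 70% signal loss, or poor fit; inactive = the rest.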

experiment: cytotoxicity in A549 cells, dose response, cytotoxicity control, cell-based, CellTiter-Glo luminescence, cherry-pick (AID 743484); conditions: A549 viability, CellTiter-Glo ATP luminescence, 72 h; series mostly up to 26 µM

| SMILES | outcome |
| --- | --- |
| CC[C@H]1OC(=O)[C@H](C)[C@@H](O[C@H]2C[C@@](C)(OC)[C@@H](O)[C@H](C)O2)[C@H](C)[C@@H](O[C@@H]2O[C@H](C)C[C@H](N(C)C)[C@H]2O)[C@](C)(O)C[C@@H](C)[C@@H]2N[C@@H](COCCOC)O[C@H]([C@H]2C)[C@]1(C)O | inactive |
| Cc1ccc(C)c(NC(=O)CSc2nc3nc(-c4cccs4)cc(C(F)(F)F)c3c(=O)[nH]2)c1 | inactive |
| COc1ccc(Nc2oc(-c3ccco3)nc2S(=O)(=O)c2ccc(F)cc2)cc1 | inactive |
| CCOC(=O)c1c(NC(=O)Cc2cccs2)sc(C)c1C | inactive |
| O=C(O)c1cc([N+](=O)[O-])ccc1NCc1ccccc1 | inactive |
